Results as given in PubChem BioAssay.
Activity calls are given as the source filed them. Unless noted, no rule for the calls is given here.

Assays:
[1] = test system: Wnt5a (protein binding on small-molecule microarray); assay: Wnt5a binders on small-molecule microarray, primary screen, biophysical, 635/667 nm fluorescence (AID 1142); conditions: 635 nm fluorescence, higher = more signal;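 also: fluorescence read at 667 nm with signal to noise per printed feature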
[2] = cell viability in Huh7 cells, primary screen, cytotoxicity control for HCV replication inhibitor project, CellTiter-Glo luminescence, basal, 48 h (AID 1143); conditions: Huh7 HCV replicon, higher = more signal, called active from +8 up or from −8 down;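 also: Huh7 hepatoma cells carrying a hepatitis C replication reporter with no stimulus; test concentration not given here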
[3] = P. aeruginosa biofilm formation inhibitors, primary screen, PAO1 strain, BacTiter-Glo luminescence, LB-PBS (AID 1144); conditions: 12 h, higher = more signal
[4] = CREB reporter modulators without forskolin, primary screen, cell-based, PC12, CRE-LacZ reporter, unstimulated (AID 1145); conditions: no forskolin, luminescence, 4.5 h, higher = more signal, called active from +8 up or from −8 down
[5] = CREB reporter modulators under forskolin, primary screen, cell-based, PC12, CRE-LacZ reporter, forskolin-stimulated (AID 1146); conditions: luminescence, 4.5 h, higher = more signal, called active from +8 up or from −8 down;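 also: PC12 cells with 6xCRE LacZ reporter stimulated by forskolin 10 µM; beta-galactosidase reporter signal reflecting CREB driven transcription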
[6] = biological target: Streptavidin (Streptomyces avidinii) (UniProt P22629); assay: streptavidin binders on small-molecule microarray, primary screen, artefact control for SMM compound annotation, biophysical, 635/667 nm fluorescence (AID 1147); conditions: streptavidin binding, higher = more signal;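 also: signal reflects streptavidin binding to arrayed compounds as a control protein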
Streptavidin (Streptomyces avidinii), sequence (P22629 whole entry, looked up): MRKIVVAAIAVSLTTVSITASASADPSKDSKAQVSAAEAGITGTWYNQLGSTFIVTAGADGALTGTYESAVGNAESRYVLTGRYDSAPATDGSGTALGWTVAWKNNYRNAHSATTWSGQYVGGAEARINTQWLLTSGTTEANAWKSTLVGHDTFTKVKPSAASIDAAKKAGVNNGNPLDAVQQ

[7] = small-molecule binders of probe aInhba, primary screen, biochemical, small-molecule microarray, 635/667 nm fluorescence (AID 1148); conditions: higher = more signal;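 also: score merges 667nm spot fluorescence with signal-to-noise for antibody binding to printed compounds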
Torsin-1A (Homo sapiens) [8] = biological target: Torsin-1A (Homo sapiens) (UniProt O14656); assay: torsin A binders from cell lysate, primary screen, small-molecule microarray, wild-type, 635/667 nm (AID 1149); conditions: COS7 hTOR1A-WT lysate, 635 nm fluorescence, higher = more signal
Torsin-1A (Homo sapiens), sequence (O14656 whole entry, looked up): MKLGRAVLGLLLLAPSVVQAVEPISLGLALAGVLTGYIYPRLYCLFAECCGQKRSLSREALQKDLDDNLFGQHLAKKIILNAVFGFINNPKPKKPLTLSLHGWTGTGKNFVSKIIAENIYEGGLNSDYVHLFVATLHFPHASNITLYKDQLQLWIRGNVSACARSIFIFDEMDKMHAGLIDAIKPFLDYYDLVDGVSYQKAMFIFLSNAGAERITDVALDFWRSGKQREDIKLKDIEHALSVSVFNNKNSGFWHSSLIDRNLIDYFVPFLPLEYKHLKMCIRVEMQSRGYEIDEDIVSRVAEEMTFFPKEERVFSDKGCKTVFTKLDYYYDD

Torsin-1A (Homo sapiens) [9] = biological target: Torsin-1A (Homo sapiens) (UniProt O14656); assay: small-molecule binders of mutant TOR1A in lysate, primary screen, cell lysate, small-molecule microarray, COS7 lysate, 635/667 nm fluorescence (AID 1150); conditions: COS7 hTOR1A mutant lysate, 635 nm fluorescence, higher = more signal;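 also: score pools 667 nm emission and signal to noise measuring lysate protein binding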
[10] = test system: Sonic hedgehog protein (Shh); assay: small-molecule binders of Shh protein, primary screen, biochemical, small-molecule microarray, 635/667 nm fluorescence (AID 1151); conditions: small-molecule microarray binding, 635 nm fluorescence; higher = more signal;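 also: Shh protein binding to compounds spotted on small-molecule microarray slides; score combines spot fluorescence intensity with signal-to-noise across triplicate slides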
[11] = E. coli DRC41 culture turbidity changes, primary screen, E. coli filamentation inducer project, strain DRC41, OD650, 48 h (AID 1152);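 also: E. coli MC1000 strain DRC41 lacking acrAB efflux pump and sulA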; conditions: E. coli DRC41 (acrAB sulA), higher = more signal, called active from +8 up or from −8 down
[12] = small-molecule binders of probe aLefty1, primary screen, biochemical, small-molecule microarray, 635/667 nm fluorescence (AID 1153); conditions: higher = more signal;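 also: score merges spot fluorescence with signal-to-noise ratio from the scanned slide images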
[13] = PSAC antagonists in infected red cells, primary screen, cell-based, P. falciparum Indochina, OD700, 1 h (AID 1154); conditions: P. falciparum Indochina infected RBC osmotic lysis, higher = more signal, called active from +8 up or from −8 down
[14] = PSAC antagonists in infected red cells, primary screen, cell-based, P. falciparum Indochina, OD700, 2 h (AID 1155);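 also: lysis reports solute entry through the parasite surface anion channel PSAC; channel blockers reduce lysis of infected cells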; conditions: P. falciparum Indochina infected erythrocytes, osmotic lysis OD700; higher = more signal, called active from +8 up or from −8 down
[15] = osmotic lysis modulators in infected erythrocytes, primary screen, PSAC antagonist project, cell-based, P. falciparum Indochina, OD700, 3 h (AID 1156); conditions: higher = more signal, called active from +8 up or from −8 down
[16] = PSAC antagonists in infected red cells, primary screen, cell-based, P. falciparum Indochina, OD700, 18 h (AID 1157); conditions: P. falciparum Indochina infected erythrocytes, osmotic lysis OD700, 18 h; higher = more signal, called active from +8 up or from −8 down
[17] = modulators of S6 phosphorylation in cells, primary screen, cell-based, A549, cytoblot, luminescence, serum-stimulated (AID 1158); conditions: A549 phospho-S6 cytoblot, 5 h, higher = more signal;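 also: serum-stimulated A549 lung adenocarcinoma cells; signal is phosphorylated S6 detected by cytoblot immunostaining with HRP secondary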
[18] = biological target: NADPH oxidase 2 (Homo sapiens) (UniProt P04839); assay: NOX2-dependent H2O2 signal modulators, primary screen, NOX inhibitor project, cell-based, HEK293-NOX2, PMA-stimulated, Amplex Red fluorescence (AID 1159); conditions: 45 min, higher = more signal, called active from +8 up or from −8 down; also: test concentration not given here
NADPH oxidase 2 (Homo sapiens), sequence (P04839 whole entry, looked up): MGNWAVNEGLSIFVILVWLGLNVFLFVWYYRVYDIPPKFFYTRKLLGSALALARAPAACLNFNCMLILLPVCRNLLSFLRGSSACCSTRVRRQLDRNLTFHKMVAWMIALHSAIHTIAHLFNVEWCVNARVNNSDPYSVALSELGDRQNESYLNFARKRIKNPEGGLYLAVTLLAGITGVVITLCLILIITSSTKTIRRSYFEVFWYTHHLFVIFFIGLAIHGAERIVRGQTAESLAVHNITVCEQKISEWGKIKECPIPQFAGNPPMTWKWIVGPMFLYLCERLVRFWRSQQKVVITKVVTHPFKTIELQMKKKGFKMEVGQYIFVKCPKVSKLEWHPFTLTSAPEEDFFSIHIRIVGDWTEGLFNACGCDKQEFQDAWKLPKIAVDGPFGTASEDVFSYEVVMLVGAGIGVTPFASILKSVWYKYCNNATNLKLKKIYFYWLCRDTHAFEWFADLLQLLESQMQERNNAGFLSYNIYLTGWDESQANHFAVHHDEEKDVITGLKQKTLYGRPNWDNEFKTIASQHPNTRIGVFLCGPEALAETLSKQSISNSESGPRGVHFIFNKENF

[19] = biological target: NADPH oxidase 4 (Homo sapiens) (UniProt Q9NPH5); assay: NOX4-dependent H2O2 signal modulators, primary screen, NOX inhibitor project, cell-based, HEK293-NOX4, tetracycline-induced, Amplex Red fluorescence (AID 1160); conditions: 45 min, higher = more signal, called active from +8 up or from −8 down
NADPH oxidase 4 (Homo sapiens), sequence (Q9NPH5 whole entry, looked up): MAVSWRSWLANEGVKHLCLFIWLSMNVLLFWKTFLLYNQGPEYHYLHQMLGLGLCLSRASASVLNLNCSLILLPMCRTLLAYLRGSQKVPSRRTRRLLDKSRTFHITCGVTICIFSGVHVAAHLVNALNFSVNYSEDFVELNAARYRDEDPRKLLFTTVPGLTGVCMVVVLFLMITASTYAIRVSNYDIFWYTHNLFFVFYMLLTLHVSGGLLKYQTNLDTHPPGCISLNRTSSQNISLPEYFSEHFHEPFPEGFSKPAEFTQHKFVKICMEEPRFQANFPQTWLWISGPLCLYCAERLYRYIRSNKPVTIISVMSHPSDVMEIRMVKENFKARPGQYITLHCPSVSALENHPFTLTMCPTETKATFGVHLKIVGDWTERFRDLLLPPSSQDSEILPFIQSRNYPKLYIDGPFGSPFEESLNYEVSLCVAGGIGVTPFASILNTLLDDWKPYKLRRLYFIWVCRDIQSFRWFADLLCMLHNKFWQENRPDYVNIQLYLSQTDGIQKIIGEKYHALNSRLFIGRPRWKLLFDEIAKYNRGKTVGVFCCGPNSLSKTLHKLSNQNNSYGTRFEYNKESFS

[20] = biological target: NADPH oxidase 5 (Homo sapiens) (UniProt Q96PH1); assay: NOX5-dependent H2O2 signal modulators, primary screen, NOX inhibitor project, cell-based, HEK293-NOX5, Amplex Red fluorescence (AID 1161); conditions: HEK293-NOX5, ionomycin, 45 min, higher = more signal
NADPH oxidase 5 (Homo sapiens), sequence (Q96PH1 whole entry, looked up): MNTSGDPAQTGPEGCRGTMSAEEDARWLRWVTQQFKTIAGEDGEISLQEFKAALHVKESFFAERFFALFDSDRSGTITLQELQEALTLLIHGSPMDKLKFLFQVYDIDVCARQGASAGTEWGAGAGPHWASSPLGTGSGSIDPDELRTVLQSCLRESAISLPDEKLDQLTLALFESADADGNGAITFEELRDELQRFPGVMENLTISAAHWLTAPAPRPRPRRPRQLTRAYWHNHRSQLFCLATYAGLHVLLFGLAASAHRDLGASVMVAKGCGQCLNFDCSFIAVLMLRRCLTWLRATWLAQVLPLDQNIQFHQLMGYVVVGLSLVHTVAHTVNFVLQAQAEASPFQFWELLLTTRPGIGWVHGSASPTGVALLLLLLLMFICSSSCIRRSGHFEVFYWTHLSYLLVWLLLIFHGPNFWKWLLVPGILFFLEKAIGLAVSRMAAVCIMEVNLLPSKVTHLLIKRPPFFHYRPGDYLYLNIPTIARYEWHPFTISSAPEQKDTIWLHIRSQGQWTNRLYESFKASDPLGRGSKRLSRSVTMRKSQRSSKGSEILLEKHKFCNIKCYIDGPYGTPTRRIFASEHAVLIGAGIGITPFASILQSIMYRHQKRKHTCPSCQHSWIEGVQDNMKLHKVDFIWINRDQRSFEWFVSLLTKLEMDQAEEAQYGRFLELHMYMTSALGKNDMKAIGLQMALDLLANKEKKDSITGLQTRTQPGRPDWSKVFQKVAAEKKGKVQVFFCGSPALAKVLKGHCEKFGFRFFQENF

Row | SMILES | composite z-score [1] | z-score [2] | z-score [3] | z-score [4] | z-score [5] | composite z-score [6] | composite z-score [7] | composite z-score (Torsin-1A (Homo sapiens) [8]) | composite z-score (Torsin-1A (Homo sapiens) [9]) | composite z-score [10] | z-score [11] | composite z-score [12] | z-score [13] | z-score [14] | z-score [15] | z-score [16] | z-score [17] | z-score [18] | z-score [19] | z-score [20]
1 | O=C1C[C@@H](O)[C@@H](O)[C@@H]2[C@@H]3C(=O)N(C[C@@H]4CCCO4)C(=O)[C@@H]3CC[C@H]12 | 0.288 | 0.114 (inactive) | 0.54 (inactive) | 0.517 (inactive) | -0.105 (inactive) | 0.168 | -0.128 | 0.34 | 0.068 | 0.46 | 0.555 (inactive) | -0.0969 | 0.651 (inactive) | 0.461 (inactive) | -0.406 (inactive) | 0.376 (inactive) | -0.0289 | -0.453 (inactive) | -0.111 (inactive) | -0.0473
2 | CC(CCN1CCCCc2nc(C)c(C)cc21)=NOC[C@@H](C)[C@H](OCc1ccccc1)C(C)C | -0.876 | -1.07 (inactive) | -0.4 (inactive) | 0.262 (inactive) | 0.264 (inactive) | -2.45 | -0.37 | -1.62 | -1.49 | -0.689 | -0.605 (inactive) | -0.502 | -0.0226 (inactive) | -1.71 (inactive) | 0.167 (inactive) | -1.99 (inactive) | 1.08 | -1.86 (inactive) | -0.629 (inactive) | -3.18
3 | O=c1n(Cc2cc3c(cc2Cl)OCO3)c(=O)n2n1CC[C@@H]1C(=NOC[C@@H](O)COCc3ccco3)[C@H]3O[C@H]3[C@@H](O)[C@@H]12 | 0.127 | 0.376 (inactive) | -1.11 (inactive) | 0.975 (inactive) | 0.819 (inactive) | 1.02 | 0.0084 | 0.365 | 0.156 | 0.344 | -0.289 (inactive) | 0.175 | 0.0384 (inactive) | 0.012 (inactive) | -0.258 (inactive) | -0.138 (inactive) | 0.393 | 0.0338 (inactive) | -1.95 (inactive) | -0.278
4 | Cc1ccc(S(=O)(=O)N[C@H]2COC(=O)CC=C[C@@H](C)COC(=O)CC=C[C@@H]2C)cc1 | -0.0032 | 0.319 (inactive) | -0.748 (inactive) | -0.0223 (inactive) | 0.113 (inactive) | 0.407 | -0.0645 | 0.346 | -0.534 | 1.92 | 0.142 (inactive) | -0.296 | 0.866 (inactive) | -0.162 (inactive) | -0.424 (inactive) | -0.014 (inactive) | -0.41 | 0.225 (inactive) | 0.684 (inactive) | 0.238
5 | CC(CCN1CCCCc2nc(C)c(C)cc21)=NO[C@H](C)c1cn([C@H](CO)Cc2ccccc2)nn1 | 0.101 | -1.11 (inactive) | 0.0152 (inactive) | 2.24 (inactive) | 0.743 (inactive) | 0.0378 | -0.256 | 2.04 | 0.164 | 1.32 | 0.285 (inactive) | -0.0162 | 2.87 (inactive) | 1.16 (inactive) | 0.758 (inactive) | 0.589 (inactive) | -0.286 | -0.939 (inactive) | 0.0532 (inactive) | 0.477
6 | CO[C@H]1COC(=O)CC=C[C@H](C)[C@@H](OC)COC(=O)[C@@H](C)COC(=O)CC=C[C@@H]1C | -0.545 | -1.66 (inactive) | 0.0344 (inactive) | -0.292 (inactive) | -1.02 (inactive) | -0.411 | -0.331 | 2.79 | 2.2 | 2.12 | -0.513 (inactive) | -0.193 | -0.435 (inactive) | 0.106 (inactive) | 0.033 (inactive) | -0.213 (inactive) | -0.0875 | -1.46 (inactive) | 0.28 (inactive) | 0.18
7 | C#CCCCON=C1C[C@@H](O)[C@@H](O)[C@@H]2[C@@H]3C(=O)N(c4cccc(Oc5ccccc5)c4)C(=O)[C@@H]3CC[C@H]12 | -0.591 | -0.593 (inactive) | 0.0591 (inactive) | -0.57 (inactive) | -0.236 (inactive) | -0.77 | -0.191 | 0.32 | 0.855 | -1.01 | 0.496 (inactive) | 0.042 | 1.7 (inactive) | 0.977 (inactive) | 0.773 (inactive) | 0.232 (inactive) | -0.203 | -0.683 (inactive) | 0.186 (inactive) | -0.676
8 | COC(=O)CC=C[C@@H](C)[C@@H](C=NO[C@@H](C)c1cn([C@H](CO)Cc2ccccc2)nn1)NS(=O)(=O)c1ccc(C)cc1 | 0.062 | -0.35 (inactive) | 0.606 (inactive) | 3.99 (inactive) | -0.0697 (inactive) | 0.0525 | 0.0928 | 0.945 | 0.997 | 0.685 | 0.264 (inactive) | 0.196 | 0.507 (inactive) | -1.66 (inactive) | -0.598 (inactive) | -1.93 (inactive) | 1.85 | -0.575 (inactive) | 0.328 (inactive) | 0.17
